These results are taken from PubChem BioAssay (NCI).

About 83,000 compounds went through this panel and 20% of them were active in at least one assay; those are over-represented in the sample as a whole.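 Results are percent growth after 48 hours of single-concentration exposure. 100 means growth as in untreated cells, lower positive values show inhibition; negative values down to -100 show cell death.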 Values without a mark were called inactive. Calls of active or inactive are those of the source. The calls were made as follows: active = growth percent below 10; inactive = the rest.

The first assay concerns HT29 colon. Description: NCI-60 one-dose screen, 48 h (100 = growth as untreated, 0 = no growth, -100 = all killed). The note with it: 10 µM.
On to `S=C1SCC(c2ccccc2)S1` (stereo not drawn), for which the growth is 103%.

For `Nc1ncnc2[nH]c(=O)[nH]c12`, the growth is 105%.

As to `Cc1ccc(S(=O)(=O)Oc2ccc3c4c(c(=O)oc3c2)CCCCC4)cc1`, the growth is 6.29% (active).

On to `CCN(CC)CCSCCN(CC)CC`, for which the growth is 104%.

Take `O=C(Nc1ccccc1)Nc1cccc(-n2cc(-c3ccncc3)c(-c3ccc(O)c(Cl)c3)n2)c1`: the growth was 64.7%.

Regarding `O=C(Nc1cccc(-n2cc(-c3ccncc3)c(-c3ccc(O)c(Cl)c3)n2)c1)c1cccc(C(F)(F)F)c1`, the growth was 31.8%.

On to `O=C(CC(NC(=O)OCc1ccccc1)C(=O)OCc1ccccc1)OCc1ccccc1` (stereo not drawn), for which the growth is 98.6%.

Consider `COc1ccc(Oc2nc(NC3CCCC3)nc(Sc3ccc(OC)cc3)n2)cc1`, for which the growth was 43.7%.

Regarding `COc1ccc(-c2nn(-c3cccc(NC(=O)c4ccc(N5CCOCC5)c(C(F)(F)F)c4)c3)cc2-c2ccncc2)cc1Cl`, the growth was 11.2%.

As to `COc1ccc(-c2nn(-c3cccc(NC(=O)Nc4ccccc4)c3)cc2-c2ccncc2)cc1Cl`, the growth was -69.6% (active).

Consider `CCCCCCCCCCCCCCCC(=O)OC1[C@@H](OC(=O)CCCCCCCCCCCCCCC)[C@@H](C(=O)N[C@@H](CCCCN)C(=O)OC)O[C@H]1n1cnc2c(=O)[nH]c(NC(=O)C(C)C)nc21` (stereo partly drawn), for which the growth is 98.2%.

Regarding `CCc1ccc2c(c1)N(CCO)C1=C(C(=O)OC1)C2c1cc(OC)c(OC)c(OC)c1` (stereo not drawn), the growth was -24.2% (active).

On to `O=S(=O)(NCCCNc1nccc(-c2c(-c3ccc(F)cc3)nc3sccn23)n1)c1ccc2ccccc2c1`, for which the growth was -7.72% (active).

For `CN(C)c1ccc(/C=C/C=N/NC(=O)c2cc(O)c(O)c(O)c2)cc1`, the growth is 111%.

For `Cc1ccc(S(=O)(=O)OCCN(CCOS(=O)(=O)c2ccc(C)cc2)c2c[nH]c(=O)[nH]c2=O)cc1`, the growth is 99.7%.

As to `O=c1oc2cc(OS(=O)(=O)c3ccccc3)ccc2c2c1CCCCC2`, the growth is 10%.

Take `COc1ccc(-c2nn(-c3cccc(NC(=O)c4ccc5c(c4)OCCO5)c3)cc2-c2ccncc2)cc1Cl`: the growth is 0.486% (active).

Consider `Cc1ncc(-c2ccoc2)c(NC2CCCCCC2)n1`, for which the growth was 99.4%.

For the compound `Clc1ccc(Sc2nc(NC3CC3)nc(Sc3ccc(Cl)cc3)n2)cc1`, the growth was 48.8%.

For the compound `CN(C)CCN1C(=O)c2cccc3c(-c4ccc5ncn(C6CCCCC6)c5c4)ccc(c23)C1=O`, the growth is 7.45% (active).

For the compound `O=C(Nc1cccc(-n2cc(-c3ccncc3)c(-c3ccc(O)c(Cl)c3)n2)c1)Nc1cccc(C(F)(F)F)c1`, the growth is 22%.

For the compound `CN(C)Cc1cn(-c2ncc(-c3ccc(C(F)(F)F)cc3)c(NC3CCCCCC3)n2)nn1`, the growth was 31%.

For `COc1ccc(/C=C/C(C)=N/OCC(=O)O)cc1`, the growth was 105%.

As to `COc1ccc(-c2nn(-c3cccc(NC(=O)c4cc(C(F)(F)F)cc(C(F)(F)F)c4)c3)cc2-c2ccncc2)cc1Cl`, the growth was 61%.

On to `O=C1CC[C@@H]2CCCC[C@@H]2C1`, for which the growth was 107%.

In the case of `COc1ccc(C2=NN(C(=O)c3ccc(S(C)(=O)=O)cc3)C(c3ccc(OC)c(OC)c3)C2)c(OC)c1` (stereo not drawn), the growth is 103%.

As for `O=C1OCC2=C1C(c1cccc(Cl)c1)c1cc3c(cc1N2CCO)CCC3` (stereo not drawn), the growth is -9.18% (active).

Take `COc1ccc2c(c1)N(CCO)C1=C(C(=O)OC1)C2c1cc(OC)c(OC)c(OC)c1` (stereo not drawn): the growth is -4.82% (active).

On to `CCOC(=O)c1ccoc1`, for which the growth is 95.1%.

Consider `O=S(=O)(NCCNc1nccc(-c2c(-c3ccc(F)cc3)nc3sccn23)n1)c1ccc2ccccc2c1`, for which the growth was 44.9%.

Consider `CC1=C(N2CCOCC2)C(N2CCOCC2)=C(C)C(=O)C1=O`, for which the growth is 111%.

For the compound `O=C1OCC2=C1C(c1ccc(Cl)c(Cl)c1)c1cc3c(cc1N2CCO)OCCO3` (stereo not drawn), the growth was 2.95% (active).

With `COc1cc2c(cc1OC)N(CCO)C1=C(C(=O)OC1)C2c1ccc(Cl)c(Cl)c1` (stereo not drawn), the growth is 94%.

In the case of `O=C1NC(=O)c2ncccc21`, the growth is 108%.

Consider `CNc1ncc(-c2ccc(C(F)(F)F)cc2)c(NC2CCCCCC2)n1`, for which the growth is 56.8%.

As for `COc1ccc(/C(=C2/O[C@@H]([C@H]3COC(C)(C)O3)[C@H]3OC(C)(C)O[C@@H]23)c2cc(OC)c(OC)c(OC)c2)cc1O`, the growth is 113%.

Take `O=C(NC(Cc1ccc(O)cc1)C(=O)N=Nc1c(O)[nH]c2ccccc12)c1ccccc1` (stereo not drawn): the growth was 101%.

As to `O=C(CNC(=O)OCc1ccccc1)NCC(=O)Oc1ccc([N+](=O)[O-])cc1`, the growth is 98.7%.

Turning to `COc1cc2nc(Nc3cccc(C(=O)O)c3)nc(N)c2cc1OC`, the growth is 103%.

A further assay concerns SNB-75 CNS. Described as above. The settings on record: 10 µM.
As to `S=C1SCC(c2ccccc2)S1` (stereo not drawn), the growth was 92.2%.

As to `Nc1ncnc2[nH]c(=O)[nH]c12`, the growth was 84.6%.

On to `Cc1ccc(S(=O)(=O)Oc2ccc3c4c(c(=O)oc3c2)CCCCC4)cc1`, for which the growth is 76.2%.

Take `CCN(CC)CCSCCN(CC)CC`: the growth was 96.3%.

In the case of `O=C(Nc1ccccc1)Nc1cccc(-n2cc(-c3ccncc3)c(-c3ccc(O)c(Cl)c3)n2)c1`, the growth is 48.3%.

In the case of `O=C(Nc1cccc(-n2cc(-c3ccncc3)c(-c3ccc(O)c(Cl)c3)n2)c1)c1cccc(C(F)(F)F)c1`, the growth is 39.4%.

For `O=C(CC(NC(=O)OCc1ccccc1)C(=O)OCc1ccccc1)OCc1ccccc1` (stereo not drawn), the growth was 113%.

Regarding `COc1ccc(Oc2nc(NC3CCCC3)nc(Sc3ccc(OC)cc3)n2)cc1`, the growth was 75.3%.

Regarding `COc1ccc(-c2nn(-c3cccc(NC(=O)c4ccc(N5CCOCC5)c(C(F)(F)F)c4)c3)cc2-c2ccncc2)cc1Cl`, the growth was 47%.

In the case of `COc1ccc(-c2nn(-c3cccc(NC(=O)Nc4ccccc4)c3)cc2-c2ccncc2)cc1Cl`, the growth is 27.5%.

For `CCCCCCCCCCCCCCCC(=O)OC1[C@@H](OC(=O)CCCCCCCCCCCCCCC)[C@@H](C(=O)N[C@@H](CCCCN)C(=O)OC)O[C@H]1n1cnc2c(=O)[nH]c(NC(=O)C(C)C)nc21` (stereo partly drawn), the growth is 94.1%.

For the compound `CCc1ccc2c(c1)N(CCO)C1=C(C(=O)OC1)C2c1cc(OC)c(OC)c(OC)c1` (stereo not drawn), the growth was 49.3%.

Take `O=S(=O)(NCCCNc1nccc(-c2c(-c3ccc(F)cc3)nc3sccn23)n1)c1ccc2ccccc2c1`: the growth was 50.1%.

Regarding `CN(C)c1ccc(/C=C/C=N/NC(=O)c2cc(O)c(O)c(O)c2)cc1`, the growth is 81.3%.

In the case of `Cc1ccc(S(=O)(=O)OCCN(CCOS(=O)(=O)c2ccc(C)cc2)c2c[nH]c(=O)[nH]c2=O)cc1`, the growth is 92.2%.

For `O=c1oc2cc(OS(=O)(=O)c3ccccc3)ccc2c2c1CCCCC2`, the growth was 69.5%.

Consider `COc1ccc(-c2nn(-c3cccc(NC(=O)c4ccc5c(c4)OCCO5)c3)cc2-c2ccncc2)cc1Cl`, for which the growth was 2.6% (active).

Consider `Cc1ncc(-c2ccoc2)c(NC2CCCCCC2)n1`, for which the growth is 97%.

Turning to `Clc1ccc(Sc2nc(NC3CC3)nc(Sc3ccc(Cl)cc3)n2)cc1`, the growth is 92%.

For `CN(C)CCN1C(=O)c2cccc3c(-c4ccc5ncn(C6CCCCC6)c5c4)ccc(c23)C1=O`, the growth was 40.1%.

Regarding `O=C(Nc1cccc(-n2cc(-c3ccncc3)c(-c3ccc(O)c(Cl)c3)n2)c1)Nc1cccc(C(F)(F)F)c1`, the growth was -0.929% (active).

`CN(C)Cc1cn(-c2ncc(-c3ccc(C(F)(F)F)cc3)c(NC3CCCCCC3)n2)nn1`: the growth was 72.9%.

For the compound `COc1ccc(/C=C/C(C)=N/OCC(=O)O)cc1`, the growth was 100%.

For `COc1ccc(-c2nn(-c3cccc(NC(=O)c4cc(C(F)(F)F)cc(C(F)(F)F)c4)c3)cc2-c2ccncc2)cc1Cl`, the growth is 60.9%.

Consider `O=C1CC[C@@H]2CCCC[C@@H]2C1`, for which the growth is 95.2%.

Consider `COc1ccc(C2=NN(C(=O)c3ccc(S(C)(=O)=O)cc3)C(c3ccc(OC)c(OC)c3)C2)c(OC)c1` (stereo not drawn), for which the growth was 94%.

As to `O=C1OCC2=C1C(c1cccc(Cl)c1)c1cc3c(cc1N2CCO)CCC3` (stereo not drawn), the growth is 40.5%.

For the compound `COc1ccc2c(c1)N(CCO)C1=C(C(=O)OC1)C2c1cc(OC)c(OC)c(OC)c1` (stereo not drawn), the growth is 38.3%.

As for `CCOC(=O)c1ccoc1`, the growth is 94.4%.

As for `O=S(=O)(NCCNc1nccc(-c2c(-c3ccc(F)cc3)nc3sccn23)n1)c1ccc2ccccc2c1`, the growth is 79.3%.

In the case of `CC1=C(N2CCOCC2)C(N2CCOCC2)=C(C)C(=O)C1=O`, the growth is 97.4%.

Take `O=C1OCC2=C1C(c1ccc(Cl)c(Cl)c1)c1cc3c(cc1N2CCO)OCCO3` (stereo not drawn): the growth was 30.3%.

As for `COc1cc2c(cc1OC)N(CCO)C1=C(C(=O)OC1)C2c1ccc(Cl)c(Cl)c1` (stereo not drawn), the growth is 106%.

With `O=C1NC(=O)c2ncccc21`, the growth was 98%.

`CNc1ncc(-c2ccc(C(F)(F)F)cc2)c(NC2CCCCCC2)n1`: the growth was 90.9%.

Regarding `COc1ccc(/C(=C2/O[C@@H]([C@H]3COC(C)(C)O3)[C@H]3OC(C)(C)O[C@@H]23)c2cc(OC)c(OC)c(OC)c2)cc1O`, the growth is 24.3%.

As for `O=C(NC(Cc1ccc(O)cc1)C(=O)N=Nc1c(O)[nH]c2ccccc12)c1ccccc1` (stereo not drawn), the growth is 96.2%.

On to `O=C(CNC(=O)OCc1ccccc1)NCC(=O)Oc1ccc([N+](=O)[O-])cc1`, for which the growth is 109%.

Consider `COc1cc2nc(Nc3cccc(C(=O)O)c3)nc(N)c2cc1OC`, for which the growth is 94.6%.
